# From article PMC5540273 (PLoS ONE, 2017)
# Legend:
# Settings in all cases: concentration: 1 μM,replicates: in singlicate; n = 1
# TNNI3K = tested on: TNNI3K
# TRKA = tested on: T1, TRKA
# T1 construct: gene NTRK1
# TRKB = tested on: TRKB
# TRKC = tested on: T2, TRKC
# T2 construct: gene NTRK3
# TRPM6 = tested on: TRPM6
# TSSK1B = tested on: TSSK1B
# TSSK3 = tested on: TSSK3
# TTK = tested on: TTK
# TXK = tested on: TXK
# [1] = tested on: TYK2(JH1domain-catalytic)
# 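Note: KINOMEscan kinase panel screen.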
Structure (SMILES),%Inh (TNNI3K) [%],%Inh (TRKA) [%],%Inh (TRKB) [%],%Inh (TRKC) [%],%Inh (TRPM6) [%],%Inh (TSSK1B) [%],%Inh (TSSK3) [%],%Inh (TTK) [%],%Inh (TXK) [%],%Inh [1] [%]
C[C@@H](Oc1cc(-n2cnc3cc(-c4cnn(C)c4)ccc32)sc1C(N)=O)c1ccccc1Cl [GSK580432],24,100,73,50,0,14,16,25,44,45
COC(=O)Nc1nc2cc(Oc3ccc(NC(=O)Nc4cc(C(F)(F)F)ccc4Cl)cc3)ccc2[nH]1.Cl [GW697465],88,100,99.7,99.8,0,0,10,1,0,14
CSc1nccc(-c2c(-c3ccc(F)cc3)ncn2CCCN2CCOCC2)n1.Cl [SB-217146],0,0,0,0,10,0,0,0,0,13
Cn1cc(-c2cccc3c(N)c(C(N)=O)nnc23)cn1,5,24,0,0,35,0,0,1,0,19
COc1cccc(C2=C(Nc3cccc(Cl)c3)C(=O)NC2=O)c1 [SB-341556],14,0,36,19,0,16,6,13,1,14
COc1cccc(OC)c1C(=O)Nc1cccc(-c2nn3ccccc3c2-c2ccnc(Nc3cccc(F)c3)n2)c1 [GSK361065],8,0,0,0,4,20,0,5,6,0
CCn1c(-c2nonc2N)nc2cncc(Br)c21 [SB-738004],0,56,20,44,0,0,25,0,0,58
N#Cc1cccc(C(=O)NC2CCN(c3ccnc(Nc4ccc(F)cc4)n3)C2)c1 (centres unmarked) [GSK1379708],4,0,8,28,0,0,18,0,0,14
